Source: PubChem BioAssay AID1159580 (chemical genetic matrix, 2015)
Hit rate of the full screen: of about 5,500 compounds, about 2,000 (36%) were called active. Another 18% or so got no clear call; they are omitted. No stated cut-off is given here; in the data, active means normalized growth mostly below about 0.91 (no sharp cut-off); inconclusive means no clear call, values can overlap the other calls; inactive means mostly above about 0.92. This is one part of the list.

Assay: chemical genetic growth profiling, strain panel (AID 1159580);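 further: tested at 20 µM; growth read once vehicle control cultures reached saturation at 30 °C; 1 = growth at the plate median or of vehicle wells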
Conditions: S. cerevisiae deletion strains, growth OD

Measured: normalized growth

C=C(C)C1Cc2c(ccc3c2OC2COc4cc(OC)c(OC)cc4C2C3=O)O1 (stereo unspecified)
inactive: locus YAL040C, strain CLN3, stronger effect = lower value 1.07 | locus YCL061C, strain MRC1 (second series), stronger effect = lower value 0.98 | locus YDR363W, strain ESC2, stronger effect = lower value 0.99 | locus YER002W, strain NOP16, stronger effect = lower value 0.992 | locus YNL153C, strain GIM3, stronger effect = lower value 0.942 | locus YNL175C, strain NOP13, stronger effect = lower value 0.955 | locus YNL197C, strain WHI3, stronger effect = lower value 0.979 | locus YNL224C, strain SQS1, stronger effect = lower value 0.964 | locus YNL322C, strain KRE1, stronger effect = lower value 0.98 | locus YOR083W, strain WHI5 (second series), stronger effect = lower value 0.958 | locus YPL055C, strain LGE1, stronger effect = lower value 1.01
